The source of these data is PubChem BioAssay (EPA / NIEHS).

As a reminder, the AC50 is the concentration at which the activity in the assay is half-maximal.

In assay [1] the target is human Peroxisome Proliferator-activated Receptor alpha (PPARa), PPARA (gene 5465) (UniProt Q07869). The experiment in a line: ATG_PPARa_TRANS: Attagene TRANS-FACTORIAL HepG2 Assay for human Peroxisome Proliferator-activated Receptor alpha (PPARa) (AID 2283001).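 For AC50: potency for gain of reporter signal over DMSO so agonist or activator.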 A digest of the protocol: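 HepG2 cells transiently transfected with multiplexed GAL4-UAS reporters driven by exogenous chimeric NR-Gal4 proteins; reporter mRNA measured after 24 h dosing. Read-out by RT-PCR, 6-FAM labelling, HpaI digestion and capillary electrophoresis; gain of signal versus DMSO.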

The target in assay [2] is human Peroxisome Proliferator-activated Receptor delta (PPARd), PPARD (gene 5467) (UniProt Q03181). As to the kind of experiment: ATG_PPARd_TRANS: Attagene TRANS-FACTORIAL HepG2 Assay for human Peroxisome Proliferator-activated Receptor delta (PPARd) (AID 2283002). A digest of the protocol: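 Read-out: reporter mRNA induction, quantified by fluorescent RT-PCR products resolved by capillary electrophoresis. Human HepG2 liver cells carried transiently transfected Gal4-UAS reporter constructs with chimeric NR-Gal4 fusions. Cells were dosed for 24 h; DMSO served as baseline.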

Assay [3] concerns the target human Retinoic Acid Receptor beta (RARb), RARB (gene 5915) (UniProt P10826). As to the kind of experiment: ATG_RARb_TRANS: Attagene TRANS-FACTORIAL HepG2 Assay for human Retinoic Acid Receptor beta (AID 2283004). A digest of the protocol:
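Transient transfection of HepG2 with multiple reporter units → chemical dosing, 24 h → total RNA isolation → RT with oligo(dT) → reporter-specific PCR, 6-FAM primer extension, HpaI digest → capillary electrophoresis. Positive direction vs DMSO control.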

Assay [4] has as its target Peroxisome proliferator-activated receptor gamma (Homo sapiens) (UniProt P37231). The experiment in a line: ATG_PPARg_TRANS: Attagene TRANS-FACTORIAL HepG2 Assay for human Peroxisome Proliferator-activated Receptor-gamma (PPARg) (AID 2283007). A digest of the protocol: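 Liver-derived HepG2 cells expressing an exogenous NR-Gal4 chimera alongside GAL4-UAS reporter genes; 24 h exposure. Fluorescence of reporter RT-PCR products, separated by capillary electrophoresis, gives mRNA induction relative to DMSO.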

For assay [5], the target named is Nuclear receptor subfamily 1 group I member 2 (Homo sapiens) (UniProt O75469). As to the kind of experiment: ATG_PXR_TRANS: Attagene TRANS-FACTORIAL HepG2 Assay for human Pregnane X Receptor (PXR) (AID 2283008). A digest of the protocol:
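HepG2 cells transiently transfected with GAL4-UAS reporter units and PXR-Gal4 chimera, exposed 24 h. Reporter mRNA quantified by RT-PCR, fluorescent labelling, HpaI digestion and capillary electrophoresis; gain of signal vs DMSO.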

Assay [6] has as its target human Retinoic Acid Receptor gamma (RARg), RARG (gene 5916) (UniProt P13631). The experiment in a line: ATG_RARg_TRANS: Attagene TRANS-FACTORIAL HepG2 Assay for human Retinoic Acid Receptor gamma (RARg) (AID 2283009). The essentials:
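Transient transfection of HepG2 with multi-reporter constructs, then 24 h chemical treatment. Total RNA isolated, reverse-transcribed, PCR-amplified, fluorescently labelled and resolved by capillary electrophoresis; activity scored as mRNA induction versus DMSO.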

Assay [7] addresses human RAR-related Orphan Receptor beta (RORb), RORB (gene 6096) (UniProt Q92753). The experiment in a line: ATG_RORb_TRANS: Attagene TRANS-FACTORIAL HepG2 Assay for human RAR-related Orphan Receptor beta (RORb) (AID 2283010). The essentials: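 Readout is reporter-gene mRNA induction, detected as fluorescence after RT-PCR and capillary electrophoresis, fitted for gain of signal against DMSO controls. Transiently transfected HepG2 liver cells carrying GAL4-UAS reporter constructs were treated for 24 hours.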

The target of assay [8] is human RAR-related Orphan Receptor gamma (RORg), RORC (gene 6097) (UniProt P51449). As to the kind of experiment: ATG_RORg_TRANS: Attagene TRANS-FACTORIAL HepG2 Assay for human RAR-related Orphan Receptor gamma (RORg) (AID 2283011). The essentials: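 First, HepG2 liver cells were transfected with GAL4-UAS-driven reporter constructs and the RORg-Gal4 fusion. Next, they were treated with chemical for 24 h. Finally, reporter mRNA was quantified by RT-PCR and capillary electrophoresis, with upward activity fitted against DMSO.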

In assay [9] the target is Retinoic acid receptor RXR-alpha (Homo sapiens) (UniProt P19793). As to the kind of experiment: ATG_RXRa_TRANS: Attagene TRANS-FACTORIAL HepG2 Assay for human Retinoid X Receptor alpha (RXRa) (AID 2283012). The essentials: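 Transient transfection of human HepG2 with multiple GAL4-UAS reporter constructs; 24 h compound exposure; total RNA isolated, reverse-transcribed, PCR-amplified, 6-FAM labelled, HpaI-cut, resolved by capillary electrophoresis. Positive-direction fit versus DMSO.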

In assay [10] the target is human Retinoid X Receptor beta (RXRb), RXRB (gene 6257) (UniProt P28702). As to the kind of experiment: ATG_RXRb_TRANS: Attagene TRANS-FACTORIAL HepG2 Assay for human Retinoid X Receptor beta (RXRb) (AID 2283013). A digest of the protocol: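 Transfect HepG2 with GAL4-UAS multi-reporter constructs (chimeric NR-Gal4, TRANS format); dose compound 24 h; isolate RNA, RT-PCR, FAM primer extension, HpaI digest; quantify by capillary electrophoresis; positive direction vs DMSO.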

Read-out in assay [11]: Intercellular Adhesion Molecule 1 (ICAM1), ICAM1 (gene 3383)
The experiment in a line: BSK_3C_ICAM1: BioMAP Diversity Plus: 3C Assay for Intercellular Adhesion Molecule 1 (ICAM1) Biomarker Activity (AID 2283003; active = hit-call score of the fitted dose curve at least 0.9, where 1 is the maximum; inactive = score below 0.9). Conditions: primary human endothelial cells (HUVEC); actives raise or lower the signal. The essentials: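 ICAM-1 levels measured by ELISA after HUVEC cultures in the 3C system had been dosed for 24 h. Gain or loss of signal relative to DMSO was fitted in both directions.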

A short description of assay [12]: BSK_3C_Proliferation: Cell Proliferation Assessment in the BioMAP Diversity Plus: 3C Assay (AID 2283006; active = hit-call score of the fitted dose curve at least 0.9, where 1 is the maximum; inactive = score below 0.9;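 note: potency may reflect either rise or fall in cell number versus DMSO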). Conditions: primary human endothelial cells (HUVEC). A digest of the protocol:
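Read-out is total protein by SRB absorbance at 560 nm, taken as a proxy for relative cell number. Primary human umbilical vein endothelium cultured below confluence was dosed for 48 h, TCA-fixed and SRB-stained; curves were fitted bidirectionally versus DMSO.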

Read-out in assay [13]: E-selectin (Homo sapiens) (UniProt P16581)
As to the kind of experiment: BSK_3C_Eselectin: BioMAP Diversity Plus: 3C Assay for Eselectin Biomarker Activity (AID 2283015; active = hit-call score of the fitted dose curve at least 0.9, where 1 is the maximum; inactive = score below 0.9). As to conditions: primary human endothelial cells (HUVEC); actives raise or lower the signal. A digest of the protocol: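 ELISA read-out of E-selectin on endothelial monolayers after 24 h chemical treatment. Human umbilical vein primary cells served as the system, with DMSO defining baseline activity for bidirectional fitting.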

Read-out in assay [14]: Interleukin-1 alpha (IL1a), IL1A (gene 3552)
The experiment in a line: BSK_BE3C_IL1a: BioMAP Diversity Plus: BE3C Assay for Interleukin-1 alpha (IL1a) Biomarker Activity (AID 2283016; active = hit-call score of the fitted dose curve at least 0.9, where 1 is the maximum; inactive = score below 0.9). As to conditions: primary human bronchial epithelial cells; actives raise or lower the signal. A digest of the protocol:
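BE3C primary human bronchial epithelium; cpd 24 h; IL-1a by ELISA; bidirectional fit vs DMSO; parallel SRB (0.1% SRB, 10% TCA fix, 560 nm) for cytotoxicity.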

Read-out in assay [15]: Monocyte Chemoattractant Protein-1 (MCP1), CCL2 (gene 6347)
The experiment in a line: BSK_3C_MCP1: BioMAP Diversity Plus: 3C Assay for Monocyte Chemoattractant Protein-1 (MCP1) Biomarker Activity (AID 2283017; active = hit-call score of the fitted dose curve at least 0.9, where 1 is the maximum; inactive = score below 0.9). As to conditions: primary human endothelial cells (HUVEC); actives raise or lower the signal. The essentials:
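ELISA read-out of MCP-1 from human umbilical vein endothelial cell cultures harvested 24 h post-dosing. Gain or loss of signal was fitted relative to DMSO.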

Read-out in assay [16]: Monocyte Chemoattractant Protein-1 (MCP1), CCL2 (gene 6347)
The experiment in a line: BSK_4H_MCP1: BioMAP Diversity Plus: 4H Assay for Monocyte Chemoattractant Protein-1 (MCP1) Biomarker Activity (AID 2283018; active = hit-call score of the fitted dose curve at least 0.9, where 1 is the maximum; inactive = score below 0.9). Conditions: primary human endothelial cells (HUVEC); actives raise or lower the signal. A digest of the protocol:
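ELISA read-out of MCP-1 from human vascular endothelial primary cells taken at 24 hours after compound exposure. Activity was fitted in both directions relative to DMSO, which served as negative control.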

Read-out in assay [17]: Human Leukocyte Antigen - DR isotype (HLADR), HLA-DRA (gene 3122)
The experiment in a line: BSK_3C_HLADR: BioMAP Diversity Plus: 3C Assay for Human Leukocyte Antigen - DR isotype (HLADR) Biomarker Activity (AID 2283019; active = hit-call score of the fitted dose curve at least 0.9, where 1 is the maximum; inactive = score below 0.9). Conditions: primary human endothelial cells (HUVEC); actives raise or lower the signal. A digest of the protocol: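 ELISA readout of surface HLA-DR on human umbilical vein endothelium, taken 24 h after chemical treatment. Gain- and loss-of-signal were both fitted relative to DMSO.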

Read-out in assay [18]: Interleukin-8 (IL8), CXCL8 (gene 3576)
As to the kind of experiment: BSK_3C_IL8: BioMAP Diversity Plus: 3C Assay for Interleukin-8 (IL8) Biomarker Activity (AID 2283020; active = hit-call score of the fitted dose curve at least 0.9, where 1 is the maximum; inactive = score below 0.9). As to conditions: primary human endothelial cells (HUVEC); actives raise or lower the signal. The essentials:
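ELISA read-out of IL-8 from human umbilical vein endothelium, measured 24 h after chemical dosing. Activity is expressed relative to DMSO negative control, with both increases and decreases fitted.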

Results filed as inconclusive are left out. Active and inactive are the calls of the source. Rule for the calls, unless noted: active = hit-call score of the fitted dose curve at least 0.9, where 1 is the maximum; inconclusive = response in the unintended direction; inactive = score below 0.9.

Chain of human Peroxisome Proliferator-activated Receptor alpha (PPARa), PPARA (gene 5465) (Q07869 whole entry, looked up, the tested form may be a part): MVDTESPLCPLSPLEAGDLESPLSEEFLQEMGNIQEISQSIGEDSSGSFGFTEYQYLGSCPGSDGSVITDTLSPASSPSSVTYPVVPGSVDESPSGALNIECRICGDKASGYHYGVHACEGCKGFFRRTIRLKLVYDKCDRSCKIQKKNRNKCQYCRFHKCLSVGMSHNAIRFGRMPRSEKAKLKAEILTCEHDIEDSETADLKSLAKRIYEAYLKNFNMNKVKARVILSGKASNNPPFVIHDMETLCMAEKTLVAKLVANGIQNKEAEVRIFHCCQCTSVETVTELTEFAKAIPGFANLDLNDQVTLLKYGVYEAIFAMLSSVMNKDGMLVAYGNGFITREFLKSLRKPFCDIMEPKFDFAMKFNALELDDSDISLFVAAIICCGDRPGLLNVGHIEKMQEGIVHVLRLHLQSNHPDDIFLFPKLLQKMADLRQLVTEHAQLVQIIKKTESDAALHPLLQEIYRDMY
Chain of Retinoic acid receptor RXR-alpha (Homo sapiens) (P19793 whole entry, looked up, the tested form may be a part): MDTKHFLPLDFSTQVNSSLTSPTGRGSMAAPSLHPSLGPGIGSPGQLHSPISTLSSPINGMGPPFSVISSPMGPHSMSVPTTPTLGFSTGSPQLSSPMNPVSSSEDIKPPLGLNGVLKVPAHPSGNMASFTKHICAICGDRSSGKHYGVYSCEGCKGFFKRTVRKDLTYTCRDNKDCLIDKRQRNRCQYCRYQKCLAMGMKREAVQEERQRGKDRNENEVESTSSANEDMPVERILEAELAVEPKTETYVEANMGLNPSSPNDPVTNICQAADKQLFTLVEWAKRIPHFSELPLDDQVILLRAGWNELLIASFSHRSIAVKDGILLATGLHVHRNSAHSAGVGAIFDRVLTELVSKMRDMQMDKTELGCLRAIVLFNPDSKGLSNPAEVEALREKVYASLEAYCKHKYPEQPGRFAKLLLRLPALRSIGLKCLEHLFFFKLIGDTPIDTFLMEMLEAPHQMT
Chain of Nuclear receptor subfamily 1 group I member 2 (Homo sapiens) (O75469 whole entry, looked up, the tested form may be a part): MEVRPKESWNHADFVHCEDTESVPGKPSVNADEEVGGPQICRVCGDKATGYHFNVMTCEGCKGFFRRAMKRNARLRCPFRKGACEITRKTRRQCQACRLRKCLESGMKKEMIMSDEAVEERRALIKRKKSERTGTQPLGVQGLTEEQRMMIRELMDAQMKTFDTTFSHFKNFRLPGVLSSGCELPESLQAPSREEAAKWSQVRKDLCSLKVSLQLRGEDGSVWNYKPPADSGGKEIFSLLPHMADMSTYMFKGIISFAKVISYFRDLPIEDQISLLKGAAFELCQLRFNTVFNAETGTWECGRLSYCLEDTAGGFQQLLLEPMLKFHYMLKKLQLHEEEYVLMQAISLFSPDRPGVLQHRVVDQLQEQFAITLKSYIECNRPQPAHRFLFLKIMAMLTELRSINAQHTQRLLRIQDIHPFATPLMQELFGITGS
Chain of human Peroxisome Proliferator-activated Receptor delta (PPARd), PPARD (gene 5467) (Q03181 whole entry, looked up, the tested form may be a part): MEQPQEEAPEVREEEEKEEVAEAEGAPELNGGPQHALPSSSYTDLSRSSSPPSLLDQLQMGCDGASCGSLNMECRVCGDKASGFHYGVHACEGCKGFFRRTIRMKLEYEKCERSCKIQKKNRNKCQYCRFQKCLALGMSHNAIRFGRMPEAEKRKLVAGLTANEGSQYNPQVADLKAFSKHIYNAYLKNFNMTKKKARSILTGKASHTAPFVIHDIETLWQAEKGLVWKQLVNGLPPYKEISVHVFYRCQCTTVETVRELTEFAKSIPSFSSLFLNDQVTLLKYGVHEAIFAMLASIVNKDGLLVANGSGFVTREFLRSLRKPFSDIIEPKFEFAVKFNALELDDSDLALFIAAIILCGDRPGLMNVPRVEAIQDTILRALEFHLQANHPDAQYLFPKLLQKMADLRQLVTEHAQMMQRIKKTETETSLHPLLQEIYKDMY
Chain of human Retinoid X Receptor beta (RXRb), RXRB (gene 6257) (P28702 whole entry, looked up, the tested form may be a part): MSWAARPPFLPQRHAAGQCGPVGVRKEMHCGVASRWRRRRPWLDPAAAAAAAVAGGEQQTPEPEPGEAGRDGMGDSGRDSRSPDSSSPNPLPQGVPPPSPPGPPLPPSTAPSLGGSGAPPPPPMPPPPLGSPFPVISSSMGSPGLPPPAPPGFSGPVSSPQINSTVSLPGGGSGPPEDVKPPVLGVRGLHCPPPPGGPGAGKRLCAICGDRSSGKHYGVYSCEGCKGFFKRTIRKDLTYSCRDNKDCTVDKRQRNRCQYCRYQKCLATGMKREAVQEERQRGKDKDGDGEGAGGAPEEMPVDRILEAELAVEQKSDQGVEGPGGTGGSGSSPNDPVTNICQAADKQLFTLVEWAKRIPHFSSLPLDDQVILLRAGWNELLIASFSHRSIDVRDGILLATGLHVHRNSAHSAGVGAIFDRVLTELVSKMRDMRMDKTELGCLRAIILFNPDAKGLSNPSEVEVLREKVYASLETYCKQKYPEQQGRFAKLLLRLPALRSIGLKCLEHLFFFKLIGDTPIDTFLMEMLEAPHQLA
Chain of human RAR-related Orphan Receptor beta (RORb), RORB (gene 6096) (Q92753 whole entry, looked up, the tested form may be a part): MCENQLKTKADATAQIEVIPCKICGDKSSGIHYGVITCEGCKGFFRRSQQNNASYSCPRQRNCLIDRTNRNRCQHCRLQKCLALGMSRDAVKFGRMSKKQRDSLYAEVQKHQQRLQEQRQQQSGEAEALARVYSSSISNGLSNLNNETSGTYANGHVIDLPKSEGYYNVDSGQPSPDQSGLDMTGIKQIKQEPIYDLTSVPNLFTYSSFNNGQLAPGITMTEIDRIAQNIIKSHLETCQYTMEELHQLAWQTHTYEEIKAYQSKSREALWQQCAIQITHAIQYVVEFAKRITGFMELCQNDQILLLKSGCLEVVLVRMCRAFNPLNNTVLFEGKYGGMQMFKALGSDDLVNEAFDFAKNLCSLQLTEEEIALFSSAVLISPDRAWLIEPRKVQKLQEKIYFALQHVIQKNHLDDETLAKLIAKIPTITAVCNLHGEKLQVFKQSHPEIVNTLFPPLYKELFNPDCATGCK
Chain of Peroxisome proliferator-activated receptor gamma (Homo sapiens) (P37231 whole entry, looked up, the tested form may be a part): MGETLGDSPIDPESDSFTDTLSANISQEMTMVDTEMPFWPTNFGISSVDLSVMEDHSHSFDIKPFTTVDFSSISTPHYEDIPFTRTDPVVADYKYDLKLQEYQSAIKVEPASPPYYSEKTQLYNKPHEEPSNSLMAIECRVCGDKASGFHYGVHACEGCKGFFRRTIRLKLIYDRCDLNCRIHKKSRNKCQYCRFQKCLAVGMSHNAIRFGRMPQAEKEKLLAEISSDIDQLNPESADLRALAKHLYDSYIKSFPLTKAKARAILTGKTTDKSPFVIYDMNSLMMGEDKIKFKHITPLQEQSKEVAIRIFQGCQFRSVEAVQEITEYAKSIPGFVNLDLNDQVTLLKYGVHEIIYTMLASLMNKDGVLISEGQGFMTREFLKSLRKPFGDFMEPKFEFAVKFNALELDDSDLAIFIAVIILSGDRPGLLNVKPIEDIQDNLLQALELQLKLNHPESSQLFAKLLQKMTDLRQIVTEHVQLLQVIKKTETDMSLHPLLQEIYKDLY
Chain of E-selectin (Homo sapiens) (P16581 whole entry, looked up): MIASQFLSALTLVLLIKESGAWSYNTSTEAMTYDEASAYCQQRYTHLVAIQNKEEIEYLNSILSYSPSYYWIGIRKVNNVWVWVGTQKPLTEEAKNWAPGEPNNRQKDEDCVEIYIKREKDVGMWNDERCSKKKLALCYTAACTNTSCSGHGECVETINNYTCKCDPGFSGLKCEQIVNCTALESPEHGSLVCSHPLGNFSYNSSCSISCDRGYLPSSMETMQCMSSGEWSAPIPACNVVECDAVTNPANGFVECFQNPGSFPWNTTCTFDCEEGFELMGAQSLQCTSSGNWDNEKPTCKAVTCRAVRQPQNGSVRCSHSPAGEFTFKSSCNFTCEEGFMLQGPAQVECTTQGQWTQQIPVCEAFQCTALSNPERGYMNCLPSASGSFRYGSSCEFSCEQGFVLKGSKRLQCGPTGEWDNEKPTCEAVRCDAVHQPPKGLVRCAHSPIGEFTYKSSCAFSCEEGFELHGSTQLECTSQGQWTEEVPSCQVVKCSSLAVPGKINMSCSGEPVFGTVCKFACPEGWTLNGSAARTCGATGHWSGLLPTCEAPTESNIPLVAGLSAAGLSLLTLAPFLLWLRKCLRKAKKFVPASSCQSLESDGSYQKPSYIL
Chain of human RAR-related Orphan Receptor gamma (RORg), RORC (gene 6097) (P51449 whole entry, looked up, the tested form may be a part): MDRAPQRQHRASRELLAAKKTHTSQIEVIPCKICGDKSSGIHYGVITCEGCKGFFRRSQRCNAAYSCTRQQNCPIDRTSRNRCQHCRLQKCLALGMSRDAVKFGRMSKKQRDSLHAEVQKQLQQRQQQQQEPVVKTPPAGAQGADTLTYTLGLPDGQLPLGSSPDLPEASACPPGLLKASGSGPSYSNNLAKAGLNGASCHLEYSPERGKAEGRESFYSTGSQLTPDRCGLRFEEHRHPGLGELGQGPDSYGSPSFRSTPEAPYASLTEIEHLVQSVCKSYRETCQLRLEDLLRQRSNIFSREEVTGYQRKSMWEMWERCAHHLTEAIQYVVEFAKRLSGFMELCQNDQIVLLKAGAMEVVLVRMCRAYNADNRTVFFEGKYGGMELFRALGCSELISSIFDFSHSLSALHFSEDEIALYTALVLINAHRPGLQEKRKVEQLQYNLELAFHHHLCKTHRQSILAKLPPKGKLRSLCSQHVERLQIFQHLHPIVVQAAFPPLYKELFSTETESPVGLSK
Chain of human Retinoic Acid Receptor beta (RARb), RARB (gene 5915) (P10826 whole entry, looked up): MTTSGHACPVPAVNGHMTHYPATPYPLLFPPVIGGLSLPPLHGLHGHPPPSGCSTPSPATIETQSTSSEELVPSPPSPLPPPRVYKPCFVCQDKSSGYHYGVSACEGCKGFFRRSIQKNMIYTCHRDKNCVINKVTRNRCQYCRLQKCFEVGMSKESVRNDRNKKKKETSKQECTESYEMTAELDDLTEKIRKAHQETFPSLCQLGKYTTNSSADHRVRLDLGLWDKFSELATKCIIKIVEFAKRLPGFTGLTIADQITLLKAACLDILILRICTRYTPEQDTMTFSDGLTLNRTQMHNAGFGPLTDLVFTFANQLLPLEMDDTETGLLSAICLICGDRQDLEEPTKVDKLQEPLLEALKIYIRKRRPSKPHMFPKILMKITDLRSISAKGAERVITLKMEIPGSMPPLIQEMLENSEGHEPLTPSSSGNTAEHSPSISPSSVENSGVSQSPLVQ

With `CCCCCOC(=O)CCC`, the result in assay [1], in [2], in assay [3], in assay [4], in [5] and in assay [6] was inactive. Further, the result in assay [7], in [8], in assay [9] and in assay [10] was inactive.

For the compound `O=C(Cl)c1cccc(C(=O)Cl)c1`, the outcome in assay [1] was inactive.

In the case of `O=C1CCCCCCCCCCCCCCO1`, the AC50 in assay [1] was 100 µM (active); in [2] it was 179 µM (active); in assay [11] it was 28.6 µM (active); in assay [12], 20 µM (active); in assay [4], 60.1 µM (active); in [5], 48.3 µM (active). The AC50 in assay [10] was 100 µM (active); in assay [13] it was 20 µM (active); in assay [14] it was 20 µM (active); in assay [15], 26.5 µM (active); in assay [16] it was 25.4 µM (active); in assay [17], 20 µM (active). The AC50 in assay [18] is 33.6 µM (active). For the same compound, the compound was classed as inactive in assay [7], in [8] and in assay [9].

On to `NNc1nc(-c2ccc(N)cc2)cs1`, for which the compound was called inactive in assay [1], in assay [2], in [4], in assay [5], in assay [7] and in [9]. In addition, the outcome in [10] was inactive.

As to `C#C[C@]1(O)CC[C@H]2[C@@H]3CCC4=Cc5oncc5C[C@]4(C)[C@H]3CC[C@@]21C`, the AC50 in [1] is 176 µM (active); in [12], 20 µM (active); in assay [5], 5.38 µM (active); in assay [9] it was 120 µM (active); in assay [10], 154 µM (active); in assay [13] it was 1.49 µM (active). The AC50 in assay [14] was 33.4 µM (active); in [17], 20 µM (active). Also, the compound was called inactive in [2], in assay [11], in [4], in assay [7], in assay [15] and in [16]. Also, the outcome in [18] was inactive.
